Laboratory results: PubChem BioAssay AID1159580 (chemical genetic matrix, 2015)
About 2,000 (36%) of roughly 5,500 compounds were called active. About 18% were inconclusive and are not listed. Rule as the data show it: active = normalized growth mostly below about 0.91 (no sharp cut-off); inconclusive = no clear call, values can overlap the other calls; inactive = mostly above about 0.92. Some of the results follow.

Experiment: chemical genetic growth profiling, strain panel (AID 1159580);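 also: tested at 20 µM; growth read once vehicle control cultures reached saturation at 30 °C; 1 = growth at the plate median or of vehicle wells; lower values mean less growth of the strain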
Conditions: S. cerevisiae deletion strains, growth OD

Measured: normalized growth

FC(F)(F)c1cccc(NC(=S)Nc2csc(C(F)(F)F)c2-c2ccccc2)c1
active: locus YHR030C, strain SLT2, hits give low values 0.848
inactive: locus YAR019C, strain CDC15, hits give low values 0.968 | locus YBL105C, strain PKC1, hits give low values 0.998 | locus YBR135W, strain CKS1, hits give low values 0.995 | locus YBR136W, strain MEC1, hits give low values 0.97 | locus YBR160W, strain CDC28, hits give low values 0.988 | locus YDL017W, strain CDC7, hits give low values 0.998 | locus YDL028C, strain MPS1, hits give low values 0.992 | locus YDL101C, strain DUN1, hits give low values 0.983 | locus YDL108W, strain KIN28, hits give low values 0.993 | locus YDL132W, strain cdc53, hits give low values 0.98 | locus YDL214C, strain PRR2, hits give low values 0.944 | locus YDR052C, strain DBF4, hits give low values 0.987 | locus YDR054C, strain cdc34, hits give low values 0.97 | locus YDR226W, strain ADK1, hits give low values 0.988 | locus YDR477W, strain SNF1, hits give low values 0.991 | locus YER123W, strain YCK3, hits give low values 0.991 | locus YER133W, strain GLC7, hits give low values 0.964 | locus YFL009W, strain cdc4, hits give low values 0.977 | locus YFL029C, strain CAK1, hits give low values 0.954 | locus YFR003C, strain YPI1, hits give low values 0.997 | locus YFR019W, strain FAB1, hits give low values 0.984 | locus YFR028C, strain CDC14, hits give low values 0.976 | locus YGR040W, strain KSS1, hits give low values 0.981 | locus YGR052W, strain FMP48, hits give low values 1.03 | locus YGR092W, strain DBF2, hits give low values 0.951 | locus YHR079C, strain IRE1, hits give low values 0.958 | locus YHR082C, strain KSP1, hits give low values 1 | locus YHR205W, strain SCH9, hits give low values 0.973 | locus YIL147C, strain SLN1, hits give low values 0.984 | locus YJL095W, strain BCK1, hits give low values 0.959 | locus YJL128C, strain PBS2, hits give low values 0.973 | locus YJL157C, strain FAR1, hits give low values 0.964 | locus YJR016C, strain ILV3, hits give low values 0.984 | locus YJR066W, strain TOR1 (second series), hits give low values 0.934 | locus YJR066W, strain TOR1, hits give low values 0.983 | locus YKL048C, strain ELM1, hits give low values 0.997 | locus YKL067W, strain YNK1, hits give low values 0.963 | locus YKL101W, strain HSL1, hits give low values 0.952 | locus YKL193C, strain SDS22, hits give low values 0.985 | locus YKL203C, strain TOR2, hits give low values 1.03 | locus YLR113W, strain HOG1, hits give low values 0.892 | locus YLR133W, strain CKI1, hits give low values 0.96 | locus YLR403W, strain SFP1, hits give low values 0.989 | locus YML070W, strain DAK1, hits give low values 0.965 | locus YMR001C, strain CDC5, hits give low values 0.993 | locus YMR205C, strain PFK2 (second series), hits give low values 0.96 | locus YMR277W, strain FCP1, hits give low values 0.987 | locus YNL006W, strain LST8, hits give low values 0.988 | locus YNL020C, strain ARK1, hits give low values 0.964 | locus YNL161W, strain CBK1, hits give low values 0.988 | locus YNL183C, strain NPR1, hits give low values 0.976 | locus YNL207W, strain RIO2, hits give low values 0.973 | locus YNL222W, strain SSU72, hits give low values 0.991 | locus YNL307C, strain MCK1 (second series), hits give low values 0.938 | locus YOL078W, strain AVO1, hits give low values 0.986 | locus YOL136C, strain PFK27, hits give low values 0.953 | locus YOR061W, strain CKA2, hits give low values 0.945 | locus YOR119C, strain RIO1, hits give low values 0.978 | locus YOR231W, strain MKK1, hits give low values 0.957 | locus YOR329C, strain SCD5, hits give low values 0.991 | locus YPL031C, strain PHO85, hits give low values 0.976 | locus YPL153C, strain RAD53, hits give low values 0.976 | locus YPL204W, strain HRR25, hits give low values 0.955 | locus YPL209C, strain IPL1, hits give low values 0.997 | locus YPL256C, strain CLN2, hits give low values 0.934 | locus YPR025C, strain CCL1, hits give low values 0.992 | locus YPR106W, strain ISR1, hits give low values 0.984 | locus YPR111W, strain DBF20, hits give low values 0.981 | strain NNK1, hits give low values 0.991 | strain TSCII, hits give low values 0.968

CC(O)C(O)[C@H]1CNc2nc(N)[nH]c(=O)c2N1 (stereo not given in full)
inactive: locus YAL040C, strain CLN3, hits give low values 1.04 | locus YCL061C, strain MRC1 (second series), hits give low values 1.01 | locus YDR150W, strain NUM1, hits give low values 1.02 | locus YDR363W, strain ESC2, hits give low values 1.01 | locus YER002W, strain NOP16, hits give low values 1 | locus YJR075W, strain HOC1, hits give low values 1.04 | locus YMR263W, strain SAP30, hits give low values 1.01 | locus YMR307W, strain GAS1, hits give low values 0.995 | locus YNL128W, strain TEP1, hits give low values 0.998 | locus YNL175C, strain NOP13, hits give low values 0.999 | locus YNL197C, strain WHI3, hits give low values 1.01 | locus YNL224C, strain SQS1, hits give low values 1 | locus YOR083W, strain WHI5 (second series), hits give low values 1.02 | locus YPL055C, strain LGE1, hits give low values 1.04
